From PubChem BioAssay AID652010 (The Scripps Research Institute Molecular Screening Center, 2013)
In all, about 370,000 compounds went through this assay and about 4,100 (1.1%) were called active.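 The calls were made as follows: active = inhibition above the mean over all tested compounds plus 3 SD (cut at about 3.6% in these data); inactive = the rest.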 The entries come from a sample that favours actives as a whole.

Test: DAX1 (NR0B1) inhibitors on StAR promoter, primary screen, cell-based, luminescence, SF-1 (NR5A1), full-length DAX-1 (AID 652010);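 also: 0% = DAX-1 cells with DMSO and 100% = cells lacking DAX-1 with DMSO; higher inhibition means more luminescence from relief of DAX-1 repression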
Settings: HEK293T StAR-luciferase reporter, SF-1/DAX-1 repression relief; at 6.8 µM; active compounds read high

| Compound | inhibition |
| --- | --- |
| CC(=O)Nc1ccc(OC[C@@H](O)CN2CCC(C(O)(c3ccccc3)c3ccccc3)CC2)cc1 | 0.02% (inactive) |
| Cc1cc(C(=O)NCCc2ccc(Cl)cc2)c(C)o1 | 5.45% (active) |
| COc1ccc(CNS(=O)(=O)c2cc(Br)ccc2Br)cc1 | -0.4% (inactive) |
| CC(OC(=O)CCCOc1ccccc1)C(=O)Nc1ccc(Cl)cn1 (stereo unspecified) | 3.13% (inactive) |
| C[C@H](C(=O)N(C)c1ccccc1)[C@@H](O)c1ccc(Cl)cc1 | -0.7% (inactive) |
| CC(=O)O[C@@]1(C(C)=O)CCC2[C@H]3C=C(C)C4=CC(=O)CC[C@@]4(C)C3CC[C@]21C (stereo partly specified) | -0.75% (inactive) |
| COc1ccc(OCc2cc(C(=O)N3CCCC3)no2)c2ccccc12 | 6.04% (active) |
| CC[C@]1(O)C[C@@H]2CN(CCc3c([nH]c4ccccc34)[C@@](C(=O)OC)(c3cc4c(cc3OC)N(C)[C@H]3[C@@](O)(C(=O)OC)[C@H](OC(C)=O)[C@]5(CC)C=CCN6CC[C@]43[C@@H]65)C2)C1 | 9.42% (active) |
| CN(CC(=O)Nc1ccc(C(N)=O)cc1)S(=O)(=O)c1ccc2c(c1)OCCO2 | -0.16% (inactive) |
| Cc1csc(NC(=O)Nc2ccccc2[N+](=O)[O-])n1 | 4.06% (active) |
| O=C(N[C@H](C(=O)N1CCC[C@H]1C(=O)NCCc1ccccc1Cl)c1ccccc1)c1ccccc1 | -0.28% (inactive) |
| O=C(CSc1nc2ccccc2s1)NN=Cc1ccc(O)cc1O | -0.65% (inactive) |
| COCCCNC(=O)c1ccc(CNS(=O)(=O)c2ccc(NC(C)=O)cc2)cc1 | -0.22% (inactive) |
| Cc1c(C(C)c2ccccc2O)[nH]c2ccccc12 (stereo unspecified) | -1.62% (inactive) |
| O=C(NCCc1csc(-c2ccccc2)n1)c1ccccc1F | -1.18% (inactive) |
| O=C(COc1ccc(Cl)cc1)N1CCN(S(=O)(=O)c2ccc(Cl)cc2)CC1 | -0.62% (inactive) |
| Cc1cc(Br)cn2c(Cc3ccccc3C(F)(F)F)c(-c3ccc(Cl)cc3)nc12 | -1.19% (inactive) |
| O=C(CCc1ccccc1F)N1CCN(c2ccccc2)CC1 | -0.1% (inactive) |
| CCOC(=O)C1CSCCS(=O)(=O)N1Cc1ccc(Cl)cc1 (stereo unspecified) | -1.28% (inactive) |
| O=C(Nc1ccc(-c2nnc(-c3ccccc3)o2)cc1)C1CCCO1 (stereo unspecified) | 3.77% (active) |
| Cc1c(NC(=O)C(=O)N/N=C/c2cccs2)c(=O)n(-c2ccccc2)n1C | 0.14% (inactive) |
| O=[N+]([O-])c1ccc(N/N=C2/CCCCC2c2ccccn2)c([N+](=O)[O-])c1 (stereo unspecified) | -0.26% (inactive) |
| Fc1ccc2cnc(-c3ccccc3)cc2c1 | 9.42% (active) |

| Compound | inhibition |
| --- | --- |
| O=C(c1ccccc1)c1ccc(-c2ccccc2C(=O)NC2CCCCN(Cc3ccc(Cl)cc3)C2=O)cc1 (stereo unspecified) | -0.77% (inactive) |
| Nc1ccc2nn(-c3ccc(Cl)cc3)nc2c1 | 4.89% (active) |
| COc1ccc2nc(-c3ccccn3)ccc2c1 | 15.7% (active) |
| CCCCC[C@H](C)N1C[C@@H](COCc2ccccc2)Oc2cc(N3CC[C@@H](N(C)C)C3)ccc2S1(=O)=O | 0.28% (inactive) |
| COc1ccc(N(CC(=O)N2CCCCCC2)S(=O)(=O)c2ccccc2)cc1 | -0.37% (inactive) |
| O=C(NCCc1cccc(F)c1)C1CCCN(c2nc3ccccc3s2)C1 (stereo unspecified) | 0.01% (inactive) |
| CC(=O)NC(c1cccc(F)c1)c1nc(-c2cccc(F)c2)cs1 (stereo unspecified) | -0.34% (inactive) |
| COC(=O)c1ccc2nc(-c3ccc(F)cc3)c(Cc3ccc(C)cc3)n2c1 | 0.98% (inactive) |
| CCN(CC)CCN(C(=O)c1ccc(N2C(=O)CCC2=O)cc1)c1nc2cc3c(cc2s1)OCO3 | 1.06% (inactive) |
| Cc1ccc(NC(=O)N2c3ccccc3SC2c2ccco2)c(C)c1 (stereo unspecified) | -1.05% (inactive) |
| CCN(CC)C(=O)CC[C@H]1CC[C@]2(CCCN(Cc3ccc(Cl)cc3)C2)O1 | -0.32% (inactive) |
| O=NN(CCCl)C(=O)NCCc1cccc[n+]1[O-] | -0.61% (inactive) |
| COC(=O)C1=C(C(=O)OC)C2C=C(C(C)C)C1C(=O)C2(C)O (stereo unspecified) | 2.32% (inactive) |
| COC(=O)C1=C(C)N(Cc2cccc(C(F)(F)F)c2)C(=NCc2ccccc2)NC1c1ccccc1C(F)(F)F (stereo unspecified) | -0.23% (inactive) |
| Cc1ccc(OCCC(=O)Nc2ccc(S(=O)(=O)Nc3nccs3)cc2)cc1 | -0.38% (inactive) |
| O=C(Nc1ncccc1O)c1ccc(S(=O)(=O)N2CCCCCC2)cc1 | 6.81% (active) |
| CCCNC(=O)Nc1ccc2c(c1)C(=O)N(C)[C@H]1CC[C@H](CC(=O)NCC3CCCCC3)O[C@@H]1CO2 | -0.63% (inactive) |
| COc1ccc(-c2cc(-c3nnc(SCC(=O)Nc4cccc5ccccc45)n3N)[nH]n2)cc1 | -0.22% (inactive) |
| Cc1ccc(Cn2cc(COC(=O)N(C)Cc3ccccc3)nn2)cc1 | -0.12% (inactive) |
| CCOc1ccc(NC(=O)N(CCC(C)C)C(C)c2ccco2)cc1 (stereo unspecified) | -0.03% (inactive) |
| Brc1ccc(C2CC(c3ccccc3)=Nc3ccccc3N2)cc1 (stereo unspecified) | 3.86% (active) |
| CC(C)c1ccc(/C=C2\NC(=O)NC2=O)cc1 | 0.05% (inactive) |
| CC(c1nnc(SCC(=O)Nc2sccc2C#N)n1-c1ccc(Cl)cc1)N(C)C (stereo unspecified) | 0.06% (inactive) |

| Compound | inhibition |
| --- | --- |
| O=C(Nc1ccc2c(c1)CCC2)c1ccc(Br)s1 | 11.2% (active) |
| Cc1ccccc1OCC(=O)Nc1ccc(N2CCN(C(=O)C(C)C)CC2)c(Cl)c1 | -2.45% (inactive) |
| COc1ccc(C2Nc3ccccc3C(=O)N2c2ccc(Cl)cc2)cc1Cn1cc([N+](=O)[O-])cn1 (stereo unspecified) | 3.84% (active) |
| COc1ccc(C2CC(c3cccs3)=Nc3ccccc3S2)cc1OC (stereo unspecified) | 1.16% (inactive) |
| Cc1sc(NC(=O)c2ccc3ncsc3c2)c(C(N)=O)c1C | 10.2% (active) |
| CCc1ccc(CN2C(=O)c3ccccc3C2C(=O)NCC2CCCO2)cc1 (stereo unspecified) | -0.05% (inactive) |
| Cc1cccc(NC(=O)/C=C/c2ccc3c(c2)OCO3)n1 | 5.26% (active) |
| CCC(C)(C)C1CCC(=NNC(=O)c2ccc(Br)o2)CC1 (stereo unspecified) | 1.82% (inactive) |
| Nc1ccc2c(c1)C(O)c1ccc(Cl)cc1-2 (stereo unspecified) | 0.66% (inactive) |
| Cc1cc(NC(=O)COn2nnc3ccccc32)no1 | 0.82% (inactive) |
| CC(C)Cc1cc(C(=O)Nc2cc(Br)ccc2O)no1 | 1.06% (inactive) |
| O=C(Nc1ccc(-n2ccnc2P(=O)(O)c2ccccc2)cc1)c1ccccc1Br | 0.24% (inactive) |
| CC(C)=CCc1c(O)c(CC=C(C)C)c2occ(-c3ccc(O)cc3)c(=O)c2c1O | 0.21% (inactive) |
| COc1cc(C2c3cc4c(cc3C(O)C3COC(=O)C23)OCO4)cc(OC)c1OC (stereo unspecified) | 7.49% (active) |
| O=S1(=O)c2ccc(Br)cc2-n2nncc2CN1Cc1cccc(Cl)c1 | -0.73% (inactive) |
| CCNc1nc(-c2cc3ccccc3o2)cs1 | 4.18% (active) |
| COc1ccccc1-c1cc(C(=O)N2CCCCC2)no1 | 9.11% (active) |
| CC(C)(C)n1nc2c(c1NC(=O)c1ccc(S(=O)(=O)N3CCCC3)cc1)CS(=O)C2 (stereo unspecified) | -0.67% (inactive) |
| Cc1c(C=O)n(C)n(-c2ccccc2)c1=O | 0.3% (inactive) |
| Cc1ccc(N/C=C/C(=O)c2ccccc2)cc1C | 5.15% (active) |
| CCOC(=O)N1CCN(C(=O)C[C@@H]2C(=O)N(CCc3ccc(Cl)cc3)C3=CCCC[C@]32C(=O)OCC)CC1 | -2.96% (inactive) |
| O=C(N1CCOCC1)N1CC[C@H]2[C@H](CCCN2Cc2ccc(F)cc2)C1 | 0.58% (inactive) |
| COCc1cc(N2CCN(C(=O)OC(C)(C)C)C[C@@H]2C)ccc1N1CCN(Cc2ccccc2)[C@H](C)C1 | -0.7% (inactive) |

| Compound | inhibition |
| --- | --- |
| COc1ccc(/C(N)=N/OC(=O)Oc2ccccc2)cc1 | -0.74% (inactive) |
| O=C(Nc1nonc1-c1ccc(Cl)cc1)c1ccco1 | -0.6% (inactive) |
| CC(C)N1CCCCC(NC(=O)C(C)(C)C)C1=O (stereo unspecified) | -0.67% (inactive) |
| COC(=O)c1cc(S(=O)(=O)N2CCN(c3ccccc3C)CC2)cn1C | -1.02% (inactive) |
| Cc1nc(-c2ccc(NC(=O)c3cccs3)cc2)cs1 | 3.66% (active) |
| Cc1ccc(C(=O)N/N=C/c2sc(=O)n(Cc3cccc(C(=O)O)c3)c2Cl)cc1 | -0.16% (inactive) |
| CC(NC(=O)COC(=O)c1ccc2ccccc2n1)c1ccccc1 (stereo unspecified) | 0.44% (inactive) |
| O=C1CCC2(CCC(c3ccc(Cl)cc3)CC2)N1CCO (stereo unspecified) | -1.36% (inactive) |
| COC(=O)[C@]1(C#N)CC(=O)N(CC2CCCCC2)[C@@H]1c1ccccc1 | 1.2% (inactive) |
| CC(C)(CNC(=O)c1ccc(Cl)c(S(=O)(=O)N2CCc3ccccc3C2)c1)N1CCOCC1 | -2.85% (inactive) |
| CC(C)CC(=O)NC(=S)NNC(=O)c1cccc([N+](=O)[O-])c1 | -0.72% (inactive) |
| O=C(NCc1ccco1)c1nn2cccnc2c1Cl | 0.65% (inactive) |
| O=C(c1cccc(C(F)(F)F)c1)N1CC[C@H]2[C@H](CCCN2Cc2cc(F)cc(F)c2)C1 | 0.13% (inactive) |
| Cc1ccccc1NC(=O)C1CCN(c2ncccn2)CC1 | -0.57% (inactive) |
| CCc1nc2ccc(C(=O)Nc3ccc(OC)c(OC)c3)cn2c1N(C)C(=O)c1cccc(OC)c1 | -1.08% (inactive) |
| COc1ccc(CCNC(=O)COC(=O)Cc2cccc(F)c2)cc1 | 2.2% (inactive) |
| CCOC(=O)c1nc(-c2ccc3c(c2)OCO3)[nH]c1C | 2.3% (inactive) |
| O=C(NCCc1ccccn1)c1nc(Cn2cc([N+](=O)[O-])cn2)no1 | 0.2% (inactive) |
| Cc1ccc(-c2nc(C3CCCN(S(=O)(=O)c4ccc(Br)s4)C3)no2)cc1 (stereo unspecified) | 0.62% (inactive) |
| COc1ccnc(C(=O)N2CCC(Oc3cccnc3)CC2)c1 | -0.42% (inactive) |
| CCc1cc(C(=O)N(CC)CC(=O)Nc2c(F)cccc2F)sc1C | -0.69% (inactive) |
| CN(C)Cc1cn(-c2ccc(-c3noc4c3C(=O)N(CC(=O)N3CCOCC3)CC4)cc2)nn1 | -0.33% (inactive) |
